# Shown are actives, neighbours in structure and some others; about 18% of the full set was active somewhere.
# TDP1 cell noCPT – qHTS for Inhibitors of human tyrosyl-DNA phosphodiesterase 1 (TDP1): qHTS in cells in absence of CPT; AID 686978, 2013; Potency, µM (highest dose often 46.2 µM), for the others: top-dose activity change, negative = growth inhibition, usual class: inhibitors; 420,000 compounds, 15% hits; DT40 Tdp1-/- hTDP1 cells, no CPT, ATP luminescence, 48 h; note: nearly all actives have a fitted effect of over 55% in size
#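 Stably hTDP1-transfected Tdp1-null chicken DT40 cells were treated with library compounds minus camptothecin and grown for at least 48 hr at 37 °C, after which cellular ATP was quantified by luminescence.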
# TDP1 block – qHTS Assay for Inhibitors of Tyrosyl-DNA Phosphodiesterase (TDP1). Tyrosyl-DNA phosphodiesterase 1 (Homo sapiens), Q9NUW8. recombinant TDP1, AlphaScreen DNA substrate cleavage. Potency, µM (titrated, usually from 130 µM), for inactives: top-dose activity change, negative = inhibition, usual class: inhibitors. 350,000 compounds, 0.28% hits. AID 485290, 2010; note: nearly all actives have a fitted effect of over 40% in size
# Target sequence (Q9NUW8 whole entry, looked up): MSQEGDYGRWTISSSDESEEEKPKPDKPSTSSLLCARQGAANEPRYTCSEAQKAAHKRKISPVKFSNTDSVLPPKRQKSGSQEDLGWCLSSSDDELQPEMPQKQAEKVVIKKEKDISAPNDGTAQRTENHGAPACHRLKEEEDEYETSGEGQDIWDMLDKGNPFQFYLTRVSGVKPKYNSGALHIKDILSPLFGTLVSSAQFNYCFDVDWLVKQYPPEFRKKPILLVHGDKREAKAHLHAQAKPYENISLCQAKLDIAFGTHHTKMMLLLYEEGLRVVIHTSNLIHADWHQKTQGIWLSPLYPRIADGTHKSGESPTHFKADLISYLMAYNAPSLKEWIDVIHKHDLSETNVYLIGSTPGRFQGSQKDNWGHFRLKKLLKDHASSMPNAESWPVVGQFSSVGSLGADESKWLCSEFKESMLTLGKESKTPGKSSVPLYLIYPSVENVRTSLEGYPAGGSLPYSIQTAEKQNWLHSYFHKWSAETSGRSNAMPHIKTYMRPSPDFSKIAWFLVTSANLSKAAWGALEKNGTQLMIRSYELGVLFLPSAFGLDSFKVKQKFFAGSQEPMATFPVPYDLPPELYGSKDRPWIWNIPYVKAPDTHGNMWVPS
#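 Compounds were preincubated with Tdp1 (1 nM final) for 15 min at room temperature before substrate (15 nM final) started a 5 min reaction; beads (10 ug/ml final) were then added for 10 min before AlphaScreen detection.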
# GCN5L2 inh – qHTS Assay for Inhibitors of GCN5L2. GCN5L2 HAT assay, ThioGlo1 CoA-SH fluorescence. AID 504327, 2011. Potency, µM (series often up to 58.9 µM), for inactives: at the highest dose activity change, negative = inhibition, most hits filed as inhibitors. Histone acetyltransferase KAT2A (Homo sapiens), Q92830. 390,000 compounds, 0.21% hits
#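 Titration-based screen in which CoA formation is detected via maleimide probe ThioGlo1 (50uM) turning fluorescent on thiol reaction; substrates H3(1-25) 75uM and acetyl-CoA 70uM, GCN5L2 20nM, 20 min incubation at room temperature.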
# DT40 TDP1 CPT – qHTS for Inhibitors of human tyrosyl-DNA phosphodiesterase 1 (TDP1): qHTS in cells in presence of CPT; AID 686979, 2013; Potency, µM (highest dose often 46.2 µM), inactives show top-dose activity change, negative = growth inhibition, most hits filed as inhibitors; 420,000 compounds, 12% hits; chicken DT40 Tdp1-/-;hTDP1 cells + 20 nM CPT, ATP luminescence, 48 h; note: nearly all actives have a fitted effect of over 55% in size
#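 Cell growth measured by CellTiter-Glo luminescence after a minimum 48 h, 37 C compound exposure with 20 nM CPT in Tdp1-knockout DT40 cells stably expressing hTDP1, seeded 400/well; qHTS titration format.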
# PLK1 PBD block – qHTS for Inhibitors of PLK1-PDB (polo-like kinase 1 - polo-box domain): Primary Screen; Serine/threonine-protein kinase PLK1 (Homo sapiens), P53350; Plk1 PBD binding of FITC phosphopeptide, fluorescence polarization; Potency, µM, for the others: max response, negative = inhibition, usual class: inhibitors; 360,000 compounds, 2.8% hits; AID 720504, 2013; note: series mostly up to about 57 µM; nearly all actives have a fitted effect of over 65% in size
# VDR inhibitor – Inhibitors of the vitamin D receptor (VDR): qHTS; VDR-SRC2-3 peptide fluorescence polarization, 2 h; Potency, µM, without a hit: max response, negative = inhibition, usual class: inhibitors; 400,000 compounds, 0.93% hits
#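 The screen uses fluorescence polarization to detect compounds that interfere with recruitment of the SRC2-3 coactivator peptide to VDR; plates are read after 2 h at room temperature.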
# * = called active by the depositor; ? = inconclusive; / = no result shown; [ ] = another dose, or the depositor's remark. Calls come from the whole dose curve; as a rule, active = well fitted curve in the direction sought with a large enough effect; inconclusive = small, poorly fitted or top-dose-only effect, or another doubt; inactive = no such curve, though single readings can be large; an effect the other way counts as inactive or inconclusive. % is set by controls: 0 for no effect and ±100 for the full control effect; potency is the fitted concentration of half-maximal effect.
SMILES,TDP1 cell noCPT,TDP1 block,GCN5L2 inh,DT40 TDP1 CPT,PLK1 PBD block,VDR inhibitor
COc1ccc(NC(=O)CCC(=O)c2cccs2)cc1Cl,1%,/,0%,4%,-6%,-10%
Cc1cccn2c(=O)c(/C=C(\C#N)S(=O)(=O)c3ccccc3)c(Oc3ccc(Cl)cc3)nc12,18µM*,2%,7%,?,-7%,-28%
Cc1cc(C)cc(C(O)c2ncc(-c3ccc4ccccc4c3)[nH]2)c1 (configuration not stated),?,/,/,23µM*,-7%,/
C=CCOc1ccc(C=CC(=O)c2c(O)c(OC)c(OC)c(OC)c2OC)cc1,16µM*,/,/,16µM*,-8%,45µM*
CCOc1cc(/C=N/NC(=O)COc2ccc(Cl)cc2)ccc1OS(=O)(=O)c1ccccc1,23µM*,-3%,9%,?,-5%,-28%
CCCCCOC(=O)Nc1nc(=O)n(C2O[C@H](C)[C@@H](O)[C@@H]2O)cc1F (some centres not stated),/,0%,-25%,/,/,-2%
COc1ccc(S(=O)(=O)N2CCCCCC2)cc1NC(C)C(=O)Nc1ccc(NC(C)=O)cc1 (configuration not stated),?,/,/,?,-1%,2%
CNc1ncnc2c1ncn2[C@@H]1O[C@H](CO)[C@H](O)[C@H]1O,/,-6%[56.1 µM],/,/,/,/
O=C(CNC(=O)c1cccc(Cl)c1)NCCCSc1ccccc1,23µM*,-3%[0.505 µM],2%,?,-9%,-4%
COc1ccc(N(Cc2cccs2)C(=O)c2ccc(Br)o2)cc1,18µM*,3%,-14%,15µM*,/,8%
COc1ccc2[nH]c(CN3CCN(CC(C)C)C(CCO)C3)c(C)c2c1 (configuration not stated),23µM*,4%,-2%,-17%,-3%,10%
COc1ccc(OC)c(C2CC(=O)Nc3ccc4ccccc4c32)c1 (configuration not stated),?,5%,-1%,?,/,?
COc1cccc(C(=O)NC(=S)Nc2ccc(N(C)C)cc2)c1,?,13%,-4%,?,-7%,-10%
O=C(O)C1CC=CCC1C(=O)N1CCN(c2nc(-c3ccccc3Cl)c3cc(Br)ccc3n2)CC1 (configuration not stated),?,-3%,-21%,-29%,?,-28%
Cc1ccc2[nH]c(O)c(N=NC(=O)c3ccc(NS(=O)(=O)c4cccs4)cc3)c2c1,?,/,-14%,15µM*,-17%,4%
O=C(c1ccc(-c2nc3ccccc3s2)o1)N1CCN(c2ccccc2O)CC1,21µM*,7%,-10%,23µM*,1%,-10%
Cc1noc(Cn2c(=O)c3ccccc3n(CC(=O)Nc3ccccc3C(F)(F)F)c2=O)n1,-21%,/,-6%,17%,/,-1%
Cc1ccc(C(=O)C=Cc2cccc(C)c2)cc1,18µM*,/,/,?,-3%,?
COc1ccccc1N1CCN(c2ncnc3c2nc2n3CCCC2)CC1,18µM*,6%,-2%,18µM*,/,-6%
c1cc(CNCCCN2CCOCC2)ccn1,-7%,2%,-4%,-5%,-8%,-7%
CC(=O)Cn1nnc2sc(-c3ccccc3)cc2c1=O,6%,6%,-11%,-15%,-14%,29%
COc1ccc(CCNC(=O)CSc2ccccc2)cc1OC,-14%,-3%,-6%,7%,-1%,-6%
CCC1CN(C(=O)N2CCC(C(=O)NCCc3ccccc3C)CC2)c2ccccc2O1 (configuration not stated),21µM*,6%,-12%,?,/,1%
C/C(=N/NC(=O)CN1CCN(S(=O)(=O)c2ccc(C)cc2)CC1)c1ccco1,0%,5%,-2%,-1%,-13%,12%
C[C@@H]1CN([C@@H](C)CO)C(=O)CCCn2nncc2CO[C@H]1CN(C)Cc1ccc(Cl)c(Cl)c1,-17%,/,/,-1%,4%,/
SMILES,TDP1 cell noCPT,TDP1 block,GCN5L2 inh,DT40 TDP1 CPT,PLK1 PBD block,VDR inhibitor
CCN(Cc1nc2ccccc2c(=O)[nH]1)C(=O)c1ccc(C)c(NC(=O)c2ccco2)c1,?,0%,-1%,-23%,-16%,2%
COc1cccc(CN2CCN(C(=O)c3ccc(-c4ccccc4)cc3)CC2)c1OC,-3%,-3%,-5%,?,30µM*,2%
CO[C@@H]1COC(=O)[C@H]2CCCN2C(=O)[C@@H](C)COC(=O)CCC[C@H]1C,/,7%[21 µM],/,/,/,/
NC(=O)NOCc1ccccc1F,-5%,3%,2%,-11%,-8%,-7%
Cc1cc(C)n(CC(=O)Nc2ccc(F)c(F)c2)c(=O)c1C#N,1%,1%,-6%,0%,/,-7%
Cc1cccc(OCCC(=O)Nc2ccc(C)c(S(=O)(=O)N3CCCCC3)c2)c1,21µM*,5%,-18%,?,-6%,13%
COc1cccc(/C=C/C(=O)NNC(=O)c2cc(C)oc2C)c1,-12%,1%,-13%,-20%,-7%,-7%
O=C1CSC(c2cccc([N+](=O)[O-])c2)N1c1ccccc1F (configuration not stated),?,-1%,0%,-24%,-9%,-13%
CCOc1ccc(-c2cc(CCCC(=O)NCc3cccnc3)no2)cc1,21µM*,3%,2%,23µM*,-14%,4%
COc1ccc(NC(=O)C(Cc2ccccc2)NS(=O)(=O)c2ccc3c(c2)oc(=O)n3C)c(OC)c1 (configuration not stated),-20%,3%,-7%,-9%,/,6%
Cc1ccc(S(=O)(=O)N2C[C@@H]3[C@H]4CC[C@H](C4)[C@@H]3[C@@H](C)C2CC(=O)c2ccccc2)cc1 (some centres not stated),23µM*,0%[56.1 µM],-6%,?,-9%,?
O=C1NC(=S)N/C1=C\c1ccc(N2CCOCC2)cc1,?,7%,1%,16µM*,3.8µM*,?
CCc1nn2c(=O)cc(COC(=O)c3ccc(NC(=O)COc4ccccc4C)cc3)nc2s1,-24%,1%,18%,12%,/,18%
CC1(C(=O)NS(=O)(=O)Cc2ccccc2)CCN1C(=O)C1(c2ccc(Cl)cc2)CCC1 (configuration not stated),-17%,/,/,?,-5%,/
Cc1ccc(C(=O)c2oc3ccccc3c2NC(=O)c2cc(-c3ccccc3O)n[nH]2)cc1,10µM*,1%,-5%,26µM*,-17%,0%
